According to PubChem BioAssay AID2284185 (EPA ToxCast):
Calls of active or inactive are those of the source. The calls were made as follows: active = hit-call score of the fitted dose curve at least 0.9, where 1 is the maximum; inactive = score below 0.9.

Biological target: human Dopamine Receptor D4.2 Antagonism, DRD4 (gene 1815) (UniProt P21917)
Assay: ERF_TW_GPCR_hDRD4: Eurofins (ERF) G Protein-Coupled Receptor (GPCR) Radioligand Binding LeadHunter Assay for human Dopamine Receptor D4.2 Antagonism
Method: ERF_TW_GPCR_hDRD4 is a biochemical, single-readout assay that uses extracted gene-proteins in a cell-free assay. Measurements were taken 2 hour after chemical dosing in a 96-well plate. See D4.2 Human Dopamine GPCR Binding (Antagonist Radioligand) Assay, Panlabs.ERF_TW_GPCR_hDRD4 is an assay component calculated from the ERF_TW_GPCR_hDRD4 assay. It is designed to measure radioligand binding using a type of binding reporter as detected by scintillation counting with radiometry technology.Data from the assay component ERF_TW_GPCR_hDRD4 was analyzed at the assay endpoint, ERF_TW_GPCR_hDRD4, in the positive analysis fitting direction relative to DMSO as the negative control and baseline of activity. Using a type of binding reporter, loss-of-signal activity can be used to understand changes in binding as they relate to gene DRD4. To generalize the intended target to other relatable targets, this assay endpoint is annotated to the gpcr intended target family, where the subfamily is dopamine.
Human recombiant cells are prepared in Tris-HCl buffer pH 7.4. A 24 ug aliquot is incubated with 0.5 nM [3H] Spiperone for 2 hours at 25C. Non-specific binding is estimated in the presence of 10 uM Haloperidol.

Sequence of human Dopamine Receptor D4.2 Antagonism, DRD4 (gene 1815) (P21917 whole entry, looked up): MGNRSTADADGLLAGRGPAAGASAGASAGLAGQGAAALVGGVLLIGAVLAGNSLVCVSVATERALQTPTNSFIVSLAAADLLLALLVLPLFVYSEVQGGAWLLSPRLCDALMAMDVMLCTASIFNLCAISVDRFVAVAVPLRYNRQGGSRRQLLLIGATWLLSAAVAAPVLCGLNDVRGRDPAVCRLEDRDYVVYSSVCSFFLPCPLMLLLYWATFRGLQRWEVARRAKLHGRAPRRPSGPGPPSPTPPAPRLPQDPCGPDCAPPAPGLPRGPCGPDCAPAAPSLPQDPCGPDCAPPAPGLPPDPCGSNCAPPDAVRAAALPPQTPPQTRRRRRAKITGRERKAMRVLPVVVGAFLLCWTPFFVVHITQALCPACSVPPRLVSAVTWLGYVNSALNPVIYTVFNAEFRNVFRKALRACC

| Compound | AC50 |
| --- | --- |
| O=C(/C=C/c1ccc(O)cc1)CC(=O)/C=C/c1ccc(O)cc1 | 1120 nM (active) |
